Assay [1] is described as follows: NS1 protein of Zika virus - qHTS assay to identify small molecule inhibitors in human HEK 293 cells (AID 1347053). Further: nearly all actives have a fitted effect of over 55% in size. Conditions: HEK293 ZIKV MR766 infection, NS1 TR-FRET, 24 h; series mostly up to 46.1 µM. An outline of the steps: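 Readout was TR-FRET using paired anti-NS1 antibodies after 24 h infection of HEK 293 cells with ZIKV MR766 (MOI = 0.5). Compound preceded virus by 1 h; reduced signal reflects lower NS1 expression.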
For orientation: Quantitative high-throughput screening tests each substance at several concentrations.

The nature of assay [2]: qHTS of pediatric cancer cell lines to identify multiple opportunities for drug repurposing: Primary screen for TC32 cells (AID 1347089). Further: nearly all actives have a fitted effect of over 60% in size. Conditions: TC32 Ewing sarcoma viability, CellTiter-Glo luminescence, 48 h; series mostly up to 45.8 µM. An outline of the steps: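 Luminescent CellTiter-Glo read-out of metabolically active TC32 cells after 48 h compound exposure. Primary: MIPE 11-point, 0.78 nM–46 µM; NPC 8-point, 0.59 nM–46 µM. Confirmatory: 11-point dilutions.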

A short description of assay [3]: qHTS of pediatric cancer cell lines to identify multiple opportunities for drug repurposing: Primary screen for DAOY cells (AID 1347090). Further: nearly all actives have a fitted effect of over 55% in size. Further: potency means the concentration at half of the fitted maximal effect. To be noted: DAOY medulloblastoma viability, CellTiter-Glo luminescence, 48 h; series mostly up to 46 µM. The method in brief:
(§1)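 Eight- or eleven-point concentration series, 48 h treatment at 37 degrees C in growth media; readout CellTiter-Glo luminescence. Potency and efficacy were taken from the concentration-response curves.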

Assay [4] in a line: qHTS of pediatric cancer cell lines to identify multiple opportunities for drug repurposing: Primary screen for A673 cells (AID 1347092). Further: nearly all actives have a fitted effect of over 45% in size. Further: potency means the concentration at half of the fitted maximal effect. To be noted: A673 Ewing sarcoma viability, CellTiter-Glo ATP luminescence, 48 h; series mostly up to 46 µM. An outline of the steps: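 A673 cells (500-1,000 cells/well in growth media) were pre-incubated 5 h at 37 degrees C, then exposed to compounds for 48 h. Viability was read as CellTiter-Glo luminescence; concentration-response curves came directly from the primary screen.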

Assay [5] in a line: qHTS of pediatric cancer cell lines to identify multiple opportunities for drug repurposing: Primary screen for SK-N-MC cells (AID 1347093). Further: potency means the concentration at half of the fitted maximal effect. To be noted: SK-N-MC viability, CellTiter-Glo luminescence, 48 h; series mostly up to 46 µM. The method in brief:
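Metabolically active cells were quantified by ATP-dependent luminescence (CellTiter-Glo, 15 min at room temperature) following 48 h treatment. Cells had been plated at 500-1,000 per well and settled for 5 h beforehand.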

Assay [6] can be described thus: qHTS of pediatric cancer cell lines to identify multiple opportunities for drug repurposing: Primary screen for SJ-GBM2 cells (AID 1347091). To be noted: SJ-GBM2 viability, CellTiter-Glo luminescence, 48 h; series mostly up to 46 µM. An outline of the steps: as §1

The structures appear in SMILES notation. Inconclusive results are not listed. The source made the active and inactive calls. The call rests on the fitted dose curve; in most records, active means well fitted curve in the direction sought with a large enough effect; inconclusive means small, poorly fitted or top-dose-only effect, or another doubt; inactive means no such curve, though single readings can be large; an effect the other way counts as inactive or inconclusive.

Consider `N#Cc1ccc(NC(=O)Nc2ccccc2Br)c2n[nH]nc12`, for which the Potency result in assay [1], in assay [2] and in assay [3] was “inactive” throughout. Also, the Potency in assay [4] was 23.5 µM (active); in assay [5], 26.4 µM (active).
As for `Nc1ncnc2c1ncn2[C@@H]1O[C@@H](CO)[C@H](O)[C@H]1O`, the Potency entry in assay [1], in assay [2], in assay [3], in assay [6] and in assay [5] was “inactive” throughout.
As for `CCc1ccc(C=C2SC(=S)NC2=O)cc1`, the Potency result in assay [1], in assay [2], in assay [3] and in assay [5] was “inactive” each time.
With `CC(C)C(=O)Oc1ccc(CO)cc1[C@H](CCN(C(C)C)C(C)C)c1ccccc1`, the Potency result in assay [1], in assay [2], in assay [3], in assay [6] and in assay [5] was “inactive” in each case.
In the case of `O=C(OCC#CCSc1nnc(-c2cccc3ccccc23)o1)c1cc2ccccc2s1`, the Potency entry in assay [1], in assay [2], in assay [3], in assay [6], in assay [4] and in assay [5] was “inactive” throughout.
As to `CCOC(=O)O[C@]1(C(=O)OCCl)CC[C@@H]2[C@H]3CCC4=CC(=O)C=C[C@]4(C)[C@@H]3[C@@H](O)C[C@@]21C`, the Potency entry in assay [1], in assay [2], in assay [3], in assay [6] and in assay [5] was “inactive” throughout.
Regarding `COc1cc(NC(=O)c2ccc(-c3ccc(Cl)cc3)o2)cc(OC)c1`, the Potency entry in assay [1] and in assay [2] was “inactive” throughout. The Potency in assay [3] is 2.96 µM (active); in assay [4], 7.43 µM (active); in assay [5], 1.32 µM (active).
Consider `C[N+]1(C)[C@@H]2CC(OC(=O)[C@H](CO)c3ccccc3)C[C@H]1[C@H]1O[C@@H]12` (stereo partly specified), for which the Potency entry in assay [1], in assay [2], in assay [3], in assay [6] and in assay [5] was “inactive” throughout.
On to `Clc1ccc(-c2nc3sccn3c2C=NOCc2ccc(Cl)c(Cl)c2)cc1`, for which the Potency entry in assay [1], in assay [2] and in assay [6] was “inactive” each time.
With `O=C1NC(=O)C(=Cc2ccc(-c3ccc(F)cc3)o2)S1`, the Potency result in assay [1], in assay [2] and in assay [6] was “inactive” throughout.
